# Tau filament bind – qHTS Assay for Tau Filament Binding | 71,000 tested, 2% active | Microtubule-associated protein tau (Homo sapiens), P10636 | Potency, µM (top dose mostly 57.1 µM), for inactives: at the top dose activity change, negative = inhibition | recombinant tau filaments, thioflavin S fluorescence, 15 h; filaments grown with octadecylsulfate alongside compound;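 also: actives lower thioflavin S fluorescence by blocking filaments or displacing dye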
#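 Quantitative HTS: thioflavine S signal from ODS-induced tau filaments, excited at 450 nm, emission 510 nm. Conditions: 1 uM tau, 30 uM ODS, 15 h at 37 C, pH 7.4.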
# Bst PK mod – Pyruvate Kinase; purified pyruvate kinase, luminescence ATP production; ribose 5-phosphate activator present at AC10; Potency, µM; 51,000 tested, 1.2% active; AID 361, 2006; in the data active = potency below about 11 µM; inconclusive = mostly about 12 µM to 25 µM;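 the screen sought inhibitors and activators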;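 also: scaled between full activation by ribose 5 phosphate and full inhibition by luteolin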
# ERK AVP inh – qHTS Assay for Inhibitors of the ERK Signaling Pathway using a Homogeneous Screening Assay; HEK293-V1b, vasopressin-stimulated pERK AlphaScreen; Potency, µM (doses to about 57.5 µM), for inactives: at the highest dose activity, negative = inhibition, actives largely listed as inhibitors; 72,000 tested, 0.99% active; also: nearly all actives have a fitted effect of over 55% in size
#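 qHTS, compounds titrated on V1b-expressing HEK293 cells. Preincubation 30 min at 37C, vasopressin 25 nM for 5 min, lysis 10 min, bead incubation 5 hr at room temperature.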
# FLuc inh – qHTS Assay for Inhibitors of Firefly Luciferase. Luciferin 4-monooxygenase (Photinus pyralis), P08659. 72,000 tested, 2.2% active. purified firefly luciferase, luminescence, 8 min. Potency, µM (titrated, usually from 57.1 µM), for inactives: at the highest dose activity change, negative = inhibition, most hits filed as inhibitors; also: nearly all actives have a fitted effect of over 40% in size
# Target sequence (P08659 whole entry, looked up): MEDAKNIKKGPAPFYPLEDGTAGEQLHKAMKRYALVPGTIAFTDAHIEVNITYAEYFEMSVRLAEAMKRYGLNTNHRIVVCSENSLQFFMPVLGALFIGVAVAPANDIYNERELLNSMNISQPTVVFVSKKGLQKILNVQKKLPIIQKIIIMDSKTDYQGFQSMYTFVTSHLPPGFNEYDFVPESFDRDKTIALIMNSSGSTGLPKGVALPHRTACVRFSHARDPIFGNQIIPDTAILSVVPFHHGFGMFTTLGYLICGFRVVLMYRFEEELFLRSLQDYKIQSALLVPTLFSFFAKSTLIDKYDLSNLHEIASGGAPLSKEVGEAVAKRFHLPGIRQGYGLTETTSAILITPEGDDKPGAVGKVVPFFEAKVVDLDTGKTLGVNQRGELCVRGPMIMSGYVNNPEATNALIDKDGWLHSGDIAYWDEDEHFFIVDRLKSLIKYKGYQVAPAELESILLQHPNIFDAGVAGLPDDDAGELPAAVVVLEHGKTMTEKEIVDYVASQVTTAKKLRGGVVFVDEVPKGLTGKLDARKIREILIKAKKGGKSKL
#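 qHTS concentration-response profiling: light output of P. pyralis luciferase with luciferin and 10 uM ATP, imidazole buffer pH 7.2. Read by luminescence after 8-min room-temperature incubation.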
# DNA Pol III inh – qHTS Assay for Inhibitors of DNA Polymerase III Holoenzyme System | reconstituted DNA polymerase III holoenzyme replication, biochemical | Potency, µM (titrated, usually from 57.1 µM), inactives show top-dose activity change, negative = inhibition | 71,000 tested, 0.25% active | AID 603, 2007
#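 Reconstituted *E. coli* holoenzyme (0.35 nM Pol III, 1 nM beta, 154 nM SSB, 2 nM primase) was preincubated with compound for 15 min at RT. Synthesis on 1.4 nM ssM13Gori ran 35 min, then was stopped with PicoGreen/EDTA and read as dsDNA fluorescence.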
# 15-hLO inh – qHTS Assay for Inhibitors of 15-hLO (15-human lipoxygenase); purified 15hLO-1, xylenol orange hydroperoxide absorbance; Potency, µM (series often up to 57.1 µM), without a hit: top-dose activity change, negative = inhibition, actives largely listed as inhibitors; 74,000 tested, 1.4% active; AID 887, 2007; also: nearly all actives have a fitted effect of over 55% in size
#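 Inhibition is scored from a chromogenic endpoint. After 15 min enzyme-compound contact, arachidonic acid (50 uM final) reacts 6 min with 40 nM 15hLO-1 at room temperature, then Fe-XO reagent is added for 30 min and absorbance ratio recorded.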
# Numbers without * were called inactive; i = inactive; ? = inconclusive; . = not tested or not shown; ! = not active in a repeat; [ ] = another dose, or the depositor's remark. Shown are actives, neighbours in structure and some others; about 6% of the full set was active somewhere. Unless noted, calls follow the shape of the dose curve; as a rule, active = well fitted curve in the direction sought with a large enough effect; inconclusive = small, poorly fitted or top-dose-only effect, or another doubt; inactive = no such curve, though single readings can be large; an effect the other way counts as inactive or inconclusive. Unless noted, % is scaled to controls: 0 for no effect and ±100 for the full control effect; potency is read from the fitted curve at half-maximal effect.
SMILES,Tau filament bind,Bst PK mod,ERK AVP inh,FLuc inh,DNA Pol III inh,15-hLO inh
Cc1cc(C)n(-c2ccc(C(=O)Nc3ccccn3)cc2)n1,12%,i,-13%,13µM*,-5%,-7%
CC(C)CO/N=C1/C[C@@H](O)[C@@H](O)[C@@H]2[C@@H]3C(=O)N(C(C)(C)C)C(=O)[C@H]3CC[C@H]12,.,.,20%[11.5 µM],0%[11.4 µM],.,-4%[11.4 µM]
COC(=O)CCn1nnc(-c2cccs2)n1,-1%,>57,-15%,3%,-8%,4%
COC(=O)c1ccc2c(c1)N(Cc1nc(-c3ccc(Cl)cc3)oc1C)C(=O)C1CCCN21 (configuration not stated),36%,>57,-16%,0%,-4%,?
COc1ccc2sc(NC(=O)c3ccco3)nc2c1,-6%,5.4*,13%,7.9µM*,-3%,-10%
CS(=O)(=O)NCCC1=CCCCC1,-12%,>57,-9%,-1%,-1%,20µM*
Cc1cc(C(=O)O)ccc1-n1c(C)ccc1C,-6%,>57,-20%,2%,?,?
C[C@@H]1O[C@@H](OC[C@@H]2O[C@@H](Oc3c(-c4ccc(O)c(O)c4)oc4cc(O)cc(O)c4c3=O)[C@H](O)[C@H](O)[C@@H]2O)[C@H](O)[C@H](O)[C@@H]1O,?,.,.,-1%[11.4 µM],-6%,.
C[C@@]12C[C@H](O)[C@@H]3[C@H](CCC4=CC(=O)CC[C@]43C)[C@H]1CC[C@@H]2c1csc(-c2ccccc2)n1,34%[11.4 µM],.,-14%[11.5 µM],5%[11.4 µM],11%[11.4 µM],14%[11.4 µM]
O=S(=O)(c1ccccc1)N1CCC2(CCN(c3cccc(-c4ccccc4)c3)CC2)CC1,7%,.,20%,1%[11.4 µM],-6%,-10%
COc1ccc(CNc2oc(-c3ccccc3)nc2C#N)cc1,-3%,.,32µM*,3%,-10%,-9%
O=C(CCc1nc(-c2cccs2)no1)Nc1cnc2ccccc2c1,4%,>57,28%,-1%,-26%,-8%
COCC(=O)Nc1ccc(Nc2ccccc2)cc1,7.9µM*,>57,?,-3%,-8%,-8%
Cc1cc(C)cc(O)c1,4%,.,6%,.,-7%,2%
CC(=O)N1CCC2(CC1)CCN(c1ncccn1)CC2,4%,.,-17%,1%[11.4 µM],-3%,-3%
CNc1ncnc2c1ncn2[C@H]1C[C@@H](OP(=O)(O)O)[C@H](COP(=O)(O)O)O1,-8%,.,3%,2%,-4%,5%
COC(=O)[C@@]1(Cc2ccc(OC)cc2)[C@H]2c3cc(C(=O)N(C)C)n(CCc4c[nH]c5ccc(O)cc45)c3C[C@H]2CN1C(=O)c1ccccc1,30%,.,0%,.,1%,.
O=c1cc(-c2ccc(O)cc2)oc2cccc(O)c12,.,.,4µM*,.,.,-11%[25.6 µM]
CCOC(=O)c1ccc(NC(=O)c2ccc(C)c(S(=O)(=O)N3CCOCC3)c2)cc1,26%[11.4 µM],.,3.2µM*,-2%,4%[11.4 µM],-17%[11.4 µM]
CC(=O)c1sc2nc(-c3cccs3)cc(C(F)(F)F)c2c1N,127%,>57,31%,5%,2%,-29%
Cc1ccc(C(=O)Nc2ncc(Cc3ccccc3)s2)o1,12%,?,9%,13µM*,-1%,2%
O=C(Nc1ccc(Cl)cc1)c1ccc2c(c1)OCO2,40%,.,-7%,4µM*,0%,-10%
CS(=O)(=O)N1CCc2cc(C(=O)OCC(=O)c3ccccc3)ccc21,43%,.,2%,13µM*,-8%,-5%
O=C1[C@@H]2[C@H]3[C@H](O)[C@H](O)C/C(=N/OCc4ccccc4)[C@@H]3CC[C@H]2C(=O)N1c1ccc(F)cc1F,.,.,7%[11.5 µM],-1%[11.4 µM],.,16%[11.4 µM]
c1ccc(-c2ccc(-c3ccccn3)nn2)nc1,-2%,i,-9%,13µM*,-6%,34%
SMILES,Tau filament bind,Bst PK mod,ERK AVP inh,FLuc inh,DNA Pol III inh,15-hLO inh
CC1CCN(Cc2c(C#N)c3ccccc3n2C)CC1,-2%,>57,11%,2%,-4%,25µM*
CN1C(=O)CC(n2c(CO)nc3ccccc32)C1=O (configuration not stated),5%,>57,-3%,-1%,2%,14%
COc1cccc(Nc2ncc3nc(-c4ccccc4)c(=O)n(Cc4cccs4)c3n2)c1,i,.,10%,2%[11.4 µM],-4%,-10%
COc1ccccc1S(=O)(=O)Cc1ccc(C(=O)N2CCN(c3ccc(C)cc3)C(C)C2)o1 (configuration not stated),17%,.,25µM*,2%,5%,-13%
O=C(c1cc(Br)ccc1O)c1cc(Br)ccc1O,?,.,-17%[11.5 µM],7%[11.4 µM],-9%[11.4 µM],?
O=C(Nc1cccc(O)c1)c1ccc(Br)cc1,2%,.,?,-26%,-11%,-3%
CCOC(=O)C1CCN(C(=O)Nc2ccc3c(c2)nc(C)n3C)CC1,2%,>57,-4%,-1%,-7%,2%
COC(=O)c1sc(NC(=O)c2ccco2)nc1C,6%,>57,12%,-5%,4%,5%
c1ccc(OCc2nc3ccccc3s2)cc1,5%,i,47%,13µM*,-2%,2%
CCOC(=O)NC1(Nc2ccc(Cl)cn2)Oc2ccccc2O1,4%,>57,?,-4%,-5%,25µM*
Cc1nnc(NC(=O)C2COc3ccccc3O2)s1 (configuration not stated),5%,>57,-6%,-1%,3%,5%
COc1ccccc1N1CCN(C(=O)COc2ccc(Cl)cc2)CC1,-12%,>57,32µM*,1%,-2%,-27%
COCCn1c(=O)c(-c2cccs2)nc2cnc(N(C)C)nc21,i,.,21%,0%[11.4 µM],-16%,0%
CCCS(=O)(=O)NCCc1cc2c(OC)ccc(OC)c2[nH]c1=O,0%,6.4*,37%,-4%,-1%,7%
COc1cccc(Cn2c(=O)c(-c3cccc(F)c3)nc3cncnc32)c1,13µM*,.,?,-1%[11.4 µM],-3%,-22%
Cc1onc(-c2ccccc2Cl)c1C(=O)NC1C(=O)N2C1SC(C)(C)C2C(=O)O (configuration not stated),.,.,-10%,.,.,1%
COc1ccccc1N1CCN(C(=O)CCc2ccc(S(=O)(=O)NC(C)C)cc2)CC1,-4%,>57,-27%,2%,-6%,1%
CCOc1ccc(C(=O)Nc2c(C(N)=O)oc3ccccc23)cc1,110%,4*,-2%,?,3%,?
O=C(NCCN1CCN(c2ccccc2)CC1)c1cccn2c(=O)c3cc(Cl)ccc3nc12,16µM*,>57,-16%,2%,0%,-5%
COc1cc(OC)cc(C(=O)N2CCN(C(=O)COc3ccc4ccccc4c3)CC2)c1,16%,?,-11%,10µM*,-3%,7%

# Screens from PubChem.
